The values that follow come from the supplement of paper PMC11417369.

Whole data set: some 25,000 sequences, median “ln(normalized median fluorescence intensity)” near 9.7, cut for the highest 2% near 11. This excerpt belongs to a sample that is enriched for the highest values.

This test deals with PfAP2-HC AP2 domain (GST-tagged). The test is described as follows: gcPBM binding intensity (ln(normalized median fluorescence intensity)); higher = stronger DNA binding. In short, it runs like this: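 Using an Agilent 4 × 180k array, primer-extended double-stranded 36-bp intergenic genomic probes and negative controls were exposed for 1 h to GST-fused P. falciparum DNA-binding domains expressed in E. coli. Binding was carried out in 1× PBS with 1% milk, 0.2 mg/ml BSA, 0.5% salmon testes DNA and 0.03% Triton X-100, and protein was detected with Alexa488 anti-GST antibody and a 488 nm scan. Binding intensity is the highest Masliner-normalised natural-log median intensity across replicate spots of either probe orientation.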
For “TATAAATAAAAACACACACACATATATATATATATA [CACACA_site2319]”, the “gcPBM binding intensity (ln)” value turned out to be 10.4.

As for “ATGTTTTATATTTTTTTTTTGTTTGCTTGTTTCCTC [CACACA_negctrl_site870]”, the “gcPBM binding intensity (ln)” value came out at 9.57.

Regarding “TATAGAAGCATTCACACACACACATACATACACATA [CACACA_site1466]”, the “gcPBM binding intensity (ln)” value was 10.6.

Turning to “TACACCAAAAAAAAACGTACAAAATCCCACCCAGAC [XGTACX_site4622]”, the “gcPBM binding intensity (ln)” value amounted to 11.1.

With “TATAGAAGCGTTCACACACACACATACATACCCATA [CACACA_site4915]”, the “gcPBM binding intensity (ln)” value turned out to be 11.1.

As to “TATATATAGAAACACACACACACATATATATATATA [CACACA_site4116]”, the “gcPBM binding intensity (ln)” value was 10.3.

In the case of “AAAAAAAAAAAAAATACACACACATAAAAAAAAAAA [CACACA_site8555]”, the “gcPBM binding intensity (ln)” value worked out at 10.9.

On to “ATAAACAATTAACAAACATGCAAATTTTAAATGTGT [TGCATGCA_site919]”, for which the “gcPBM binding intensity (ln)” value was determined as 9.68.

Consider “AGGAAAAAAGAAAAAACACACATAAATATATATATA [CACACA_site3085]”, for which the “gcPBM binding intensity (ln)” value was determined as 9.74.

Take “TTATTTTTTAGTAGTACACACTTTTTGTACCTTTTA [CACACA_site4503]”: the “gcPBM binding intensity (ln)” value is 9.87.

Turning to “AAATAAATAAAAAACACACACAAATAAATAAATATA [CACACA_site2249]”, the “gcPBM binding intensity (ln)” value is 10.7.

Regarding “AATAGTACAAAAAAAAAAAAAAAAAAAAAAAAAAAA [CACACA_negctrl_site1376]”, the “gcPBM binding intensity (ln)” value was determined as 8.9.

Take “ACATTATATAAAATATGTACATATAAAAAATTCTAT [XGTACX_site1617]”: the “gcPBM binding intensity (ln)” value was determined as 9.77.

“TAATTACCATATGGTACACACATATATATCTGTATA [CACACA_site5849]”: the “gcPBM binding intensity (ln)” value amounted to 9.96.

Regarding “GTAAAATTAAAAATAACACACAAAAAAAAAAAAAAA [CACACA_site800]”, the “gcPBM binding intensity (ln)” value was 9.85.

With “TACAAAATGGGGAACACACACATATATATATATATA [CACACA_site3844]”, the “gcPBM binding intensity (ln)” value amounted to 9.99.

“AAGGAAATATAATATACACACATAAGTGTACTTCTA [CACACA_site6079]”: the “gcPBM binding intensity (ln)” value is 9.81.

For “TAACATATTATATATACATGCATACGTGAACTAATC [TGCATGCA_site888]”, the “gcPBM binding intensity (ln)” value is 9.72.

Take “AAAAAAAAAAAAAAAACACACACATATATATATATA [CACACA_site8571]”: the “gcPBM binding intensity (ln)” value is 9.9.

“AAATATAAATGGTAATACACATACACACACACATAC [XGTACX_negctrl_site459]”: the “gcPBM binding intensity (ln)” value worked out at 10.5.

Regarding “TATATAATTATAAGAACACACATATATATATATATA [CACACA_site2472]”, the “gcPBM binding intensity (ln)” value was determined as 9.49.

In the case of “AGAGAATAAATATAAAGTACATATATAAATATATAT [XGTACX_site5055]”, the “gcPBM binding intensity (ln)” value amounted to 9.7.

With “TATACATAGATATATACACACATATATTTATATACA [CACACA_site6328]”, the “gcPBM binding intensity (ln)” value amounted to 9.92.

Take “AAAAAACACCCATACACACACACACCGATATATATA [CACACA_site5808]”: the “gcPBM binding intensity (ln)” value came out at 11.

As for “TAAAGTATTACAACCACACACACACCCATATATTAT [CACACA_site4159]”, the “gcPBM binding intensity (ln)” value was 11.1.

Take “TTAATACCCGGACACACACACACAAAATAAAATACA [CACACA_site4296]”: the “gcPBM binding intensity (ln)” value is 10.6.

For “AAAACAAATAGACACGCACACAAAAAAAAAAAAAAA [CACACA_site801]”, the “gcPBM binding intensity (ln)” value came out at 10.3.

With “TAAGAAATAAATAGTACACACATAGACACCCACCCA [CACACA_site8429]”, the “gcPBM binding intensity (ln)” value was determined as 11.3.

Take “AATCCTTACGGACACACACACACGAATAAATAAAAA [CACACA_site4422]”: the “gcPBM binding intensity (ln)” value came to 11.

With “ACATATACAAAACACACACACAACGTTTTAATAAAT [CACACA_site1979]”, the “gcPBM binding intensity (ln)” value was determined as 10.7.

Take “ATGTAACACATATTTGGTACAGATAGATAAAAGTAT [XGTACX_site8291]”: the “gcPBM binding intensity (ln)” value came to 9.87.

As for “AAAAAAAAAAAAAAAACACACATACACCCAGACACA [CACACA_site5807]”, the “gcPBM binding intensity (ln)” value is 11.3.

As for “AGAAAAAAAAAACACACACACACACCCTCAATATAA [CACACA_site39]”, the “gcPBM binding intensity (ln)” value came to 10.5.

For AATTTCAAATTGTATGTGCACATGTAGAAGTACTTT, the “gcPBM binding intensity (ln)” value is 9.85.

Take “AATACTTACCAAAATACACACACACCCAAAATATAT [CACACA_site8559]”: the “gcPBM binding intensity (ln)” value amounted to 10.3.

Consider “AACGATTTACATCACTGTACTAATGATATACCTCAT [XGTACX_site7463]”, for which the “gcPBM binding intensity (ln)” value was 9.85.

In the case of “CATAAAATATAAAACACACACACATATATTTATATA [CACACA_site6247]”, the “gcPBM binding intensity (ln)” value stood at 10.5.

For the sequence “AAAAATAAAGGATATACACACTAATTATATATATAT [CACACA_site5550]”, the “gcPBM binding intensity (ln)” value amounted to 9.91.

For the sequence “GAAAGAATAAAATTTACACACATATATAAATACATA [CACACA_site5273]”, the “gcPBM binding intensity (ln)” value stood at 9.87.

In the case of “AAAAAAAAAAGAAACACACACATATATATATAGAAT [CACACA_site1777]”, the “gcPBM binding intensity (ln)” value was determined as 10.3.

As to “TAAAACATAAGAGACACACACACATATATATATATA [CACACA_site3643]”, the “gcPBM binding intensity (ln)” value came to 10.9.

In the case of “GAGATAAAATAAAACACACACATATATTTATATAAC [CACACA_site7098]”, the “gcPBM binding intensity (ln)” value amounted to 10.9.

As for “AATGTACCCACACCCACACACAAACAAATATATATA [CACACA_site2751]”, the “gcPBM binding intensity (ln)” value was 10.2.

Consider “AAAAATGAATTATTTTGTACATATATATATATATAT [XGTACX_site3410]”, for which the “gcPBM binding intensity (ln)” value was 9.74.

As for “CAATATAAAAGACACACACACAAACATATATTTATA [CACACA_site7697]”, the “gcPBM binding intensity (ln)” value turned out to be 11.3.
